GRIN3A LBD mod: modulates the human NR3A ligand-binding domain | NR3A LBD differential scanning fluorimetry, Tm shift; 0% = protein alone, 100% = glycine-bound protein | Tm shift relative to glycine control, % at 25 µM | hit rate 2.5% among 340,000 | AID 1259313;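 active means melting temperature shift of at least 10% of the positive control shift, at one fixed dose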
MPTP inh: inhibitors of mitochondrial permeability transition pore. isolated mouse mitochondria, Ca2+ swelling absorbance, 30 min. AID 602449. inhibition, % at 10 µM. hit rate 1.4% among 360,000;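 active means inhibition of 50% or more, scaled per plate between neutral and stimulator controls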;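 further: 0% = DMSO wells given calcium and 100% = 1 mM EGTA wells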
FAS-TE inh: blocks the thioesterase domain of human fatty acid synthase; P49327; recombinant FAS-TE, OMFH fluorogenic substrate, fluorescence endpoint; inhibition, % at 15 µM; hit rate 0.67% among 360,000; AID 602261;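 active means compounds whose normalised, plate-corrected inhibition of enzyme fluorescence in the single-dose primary screen is 50% or more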;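 further: 0% = DMSO with enzyme and 100% = substrate without enzyme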
Myeloid diff 2: myeloid differentiation induction | ER-HoxA9 myeloid progenitors, lysozyme-GFP differentiation, flow cytometry | calls only at 10 µM | hit rate 1% among 360,000 | AID 624256;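 active means normalized GFP-positive differentiation at or above the plate's own cutoff, the solvent-only control mean plus 3 SD; inconclusive means no clear call, values can overlap the other calls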;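 further: cells exposed to compound for four days before flow analysis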
rCAG RNA binder: r(CAG) repeat RNA binding. inhibition, % at 3 µM. AID 651821. hit rate 1.3% among 370,000. TO-PRO-1 dye displacement fluorescence;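 active means inhibition above the plate cutoff, the mean of all test compounds on that plate plus 3 SD, cut at about 35% in these data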;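 further: 0% = DMSO alone and 100% = 100 µM mitoxantrone as full dye displacement; higher means more dye released from RNA so lower well fluorescence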
rCAG bind conf: r(CAG) RNA repeat binding, confirmation; shares compounds with rCAG RNA binder; TO-PRO-1 dye displacement fluorescence; inhibition, % at 3 µM; hit rate 70% among 4,300; AID 652065;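 active means inhibition above a per-plate cutoff, the mean inhibition of sample wells plus 3 SD, cut at about 35% in these data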;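 further: loss of TO-PRO-1 fluorescence as compound displaces dye from 1x1 AA loop RNA; 0% = DMSO only wells and 100% = 100 µM mitoxantrone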
dCAG dye counter: disrupts DNA CAG TO-PRO-1 complex, flagging rCAG hits; d(CAG) DNA oligo TO-PRO-1 dye displacement, fluorescence; inhibition, % at 3 µM; shares compounds with rCAG RNA binder; hit rate 94% among 4,300;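 active means inhibition above its plate's cutoff, the mean test-well inhibition plus 3 SD, cut at about 4.8% in these data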;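 further: 0% = DNA dye mix with DMSO and 100% = 100 µM mitoxantrone; hits displace the dye from DNA and so lower well fluorescence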
Active calls of the source: *; i = inactive; ? = inconclusive; . = no result shown. Most compounds without a hit are left out; they make up all but 5.7% or so of the library.

SMILES | GRIN3A LBD mod | MPTP inh | FAS-TE inh | Myeloid diff 2 | rCAG RNA binder | rCAG bind conf | dCAG dye counter
O=C(O)c1cccc(NC(=O)c2ccc(COc3ccc(Cl)cc3)cc2)c1 | 1 | 1 | 2 | i | 47* | 54* | 16*
CCOC(=O)[C@@]12CN(C(=O)OC(C)(C)C)CC=C1N(Cc1ccc(OC)cc1)C(=O)[C@H]2CC(=O)NCc1cccc(C(F)(F)F)c1 | . | . | . | . | 5 | . | .
NS(=O)(=O)c1cccc(NC(=O)CSc2nc3nc(-c4cccs4)cc(C(F)(F)F)c3c(=O)[nH]2)c1 | -2 | -1 | 32 | i | 50* | 77* | 45*
CCCC(C(=O)Nc1ccc(S(=O)(=O)Nc2nccs2)cc1)c1ccccc1 (configuration not stated) | 0 | -2 | 0 | i | 49* | 36* | 9.7*
COc1ccc2oc(/C=C/N(C)C)c(C(=O)c3ccc(Cl)cc3)c2c1 | -12 | 0 | 12 | i | 40* | 11 | 9.7*
CC(=O)CC[C@H]1CC[C@]2(CCCN(C(=O)c3ccccc3)C2)O1 | . | . | . | . | -1 | . | .
O=C(O)c1ccc2c(c1)C(=O)N(CCCCCCCN1C(=O)c3ccc(C(=O)O)cc3C1=O)C2=O | 2 | 0 | -1 | i | 37* | 23 | 4
Cc1ccc(-c2c(NC(=O)Nc3ccc(F)cc3)nc3ncccn23)cc1 | . | . | . | . | 2 | . | .
COc1ccc(NC(=O)/C(C#N)=C/c2ccc(-c3ccccc3C(=O)O)o2)cc1 | 2 | 0 | -6 | i | 23 | . | .
CCOc1cc([N+](=O)[O-])cc(/C=C2/NC(=O)N(Cc3ccccc3F)C2=O)c1O | -33 | 0 | 1 | i | 46* | 47* | 14*
COc1cc2c(cc1OC)C(c1ccccc1)N(C(=O)c1ccco1)CC2 (configuration not stated) | 0 | 0 | 6 | i | 2 | . | .
Cc1ccc(-n2nc(C)c3c2NC2=C(C(=O)CC(C)(C)C2)C3c2ccccc2OCC(=O)O)cc1 (configuration not stated) | 0 | -10 | -2 | i | 37* | 41* | 9.4*
COC(=O)c1sc(NC(=S)NNC(=O)c2c(Br)c(C)nn2C)c(C(=O)OC)c1C | 12* | 41 | 7 | ? | 69* | 90* | 70*
Cc1cc(N2CCOCC2)n2nc(-c3cccc(F)c3)cc2n1 | -1 | 0 | 0 | i | -2 | . | .
CCN(CC)S(=O)(=O)c1ccc(O)c(NC(=O)c2ccc(N3CCOCC3)c([N+](=O)[O-])c2)c1 | -9 | 3 | -10 | i | 53* | 44* | 13*
Cc1ccc(S(=O)(=O)NCC(=O)NCC2COc3ccccc3O2)cc1C (configuration not stated) | -1 | -1 | -2 | i | 3 | . | .
O=C(CSc1nc(CCC2CCCC2)nc2ccccc12)NCc1ccc2c(c1)OCO2 | 1 | 7 | 19 | i | -2 | . | .
Cn1c(CC(=O)Nc2ccccc2)cc2ccccc21 | 0 | 1 | -2 | ? | 1 | . | .
Cc1ccsc1C=Nn1c(-c2n[nH]c3c2CCC3)n[nH]c1=S | . | . | . | . | 9 | . | .
O=C(O)c1cc(S(=O)(=O)Nc2ccccc2C(=O)O)ccc1O | -8 | 0 | -2 | i | 10 | . | .
CCOC(=O)[C@H]1[C@H]2COc3ccc(C)cc3[C@@H]2N2C(=O)c3ccc(C)cc3NC(=O)[C@@]12C | 1 | 0 | 14 | i | -2 | . | .
CC(=O)Nc1ccc(Oc2ncccn2)c(Cl)c1 | 1 | -2 | -2 | i | 0 | . | .
Cc1ccc(C(=O)NCc2ccccn2)cc1NC1=NC2CS(=O)(=O)CC2S1 (configuration not stated) | -2 | -1 | -6 | i | 2 | . | .
CN(CCO)c1nc(N)c2c(N)nc3c(c2c1C#N)CC(=O)N3Cc1cccs1 | 6 | 2 | 27 | i | 38* | 8 | 9.2*
COc1ccccc1NC(=O)CN(c1ccccc1)S(=O)(=O)c1ccccc1 | 2 | 0 | 19 | i | 3 | . | .
SMILES | GRIN3A LBD mod | MPTP inh | FAS-TE inh | Myeloid diff 2 | rCAG RNA binder | rCAG bind conf | dCAG dye counter
Cc1cccc(N(CC(=O)N/N=C/c2ccc(C(=O)O)cc2)S(=O)(=O)c2ccccc2)c1C | 0 | 3 | 11 | i | 49* | 33 | 11*
Oc1ccc(N2CCN(Cc3nc4ccccc4[nH]3)CC2)cc1 | 3 | 2 | -5 | i | 4 | . | .
COc1cccc2sc(Nc3nnc(-c4ccccc4Cl)o3)nc12 | -8 | 0 | 8 | ? | 46* | 44* | 14*
O=C(O)c1cccc(N2C(=O)c3ccc(Oc4ccc(Cl)cc4)cc3C2=O)c1 | 1 | 0 | 29 | i | 44* | 42* | 9.9*
Cc1ccc(O)c(Cc2cc(C)cc(Cc3cc(C)ccc3O)c2O)c1 | . | 6 | 22 | i | 40* | 39* | 11*
O=C(O)c1ccccc1N1C(=O)C2C3c4ccccc4C(Br)(c4ccccc43)C2C1=O (configuration not stated) | -1 | 1 | -4 | i | 35* | 27 | 4.5*
N#C/C(=C\c1ccc(OCc2ccc(C(=O)O)cc2)cc1)C(=O)NCc1ccccc1 | 2 | -1 | 2 | i | 41* | 30 | 5.9*
Cc1ccc(S(=O)(=O)N2[C@@H](c3ccccc3)C(C(=O)O)=CC[C@H]2c2cccs2)cc1 | 2 | 6 | -4 | i | 42* | 43* | 9.4*
CC(C)Cc1ccc(C(C)C(=O)Nc2ncccn2)cc1 (configuration not stated) | -3 | 2 | 0 | i | -3 | . | .
Cc1ccc(SCCNC(=S)Nc2ccccc2)cc1 | 2 | 6 | 5 | i | 2 | . | .
O=C(CSc1nnc2c(n1)[nH]c1ccccc12)Nc1ccc(N2CCOCC2)cc1 | 1 | 12 | -3 | i | 7 | . | .
Cc1ccc([C@H]2C(C(=O)O)=CC[C@@H](c3ccc(C)cc3)N2S(=O)(=O)c2ccccc2C)cc1 | 5 | 3 | -8 | i | 75* | 62* | 27*
CNc1cncc(-c2ccc(CN3CCOCC3)cc2)n1 | . | 0 | -7 | i | 0 | . | .
COc1cc(/C=C2\SC(=S)N(NS(=O)(=O)c3ccc(C)cc3)C2=O)ccc1O | -5 | 15 | -4 | i | 45* | 30 | 9.9*
O=C(Nc1cnc2ccccc2c1)N1CCCCC1 | 1 | 0 | -8 | i | 1 | . | .
Cc1ccc(NC(=O)CSc2nnc(-c3cccnc3)s2)cc1 | 1 | 0 | -12 | i | 0 | . | .
COc1ccccc1NC(=O)CSc1nnc(-c2ccccn2)n1Cc1ccco1 | -5 | 0 | -1 | i | 2 | . | .
Cc1cc(C(=O)NC2CCCN(Cc3ccc(Cl)cc3)C2)c(C)o1 (configuration not stated) | 1 | 1 | 0 | i | 6 | . | .
CCN1CCN(C(=O)CN2C(=O)c3ccccc3S2(=O)=O)CC1 | 3 | -1 | -8 | i | 1 | . | .
COc1cccc(/C=C2\CC3(OC(=O)c4ccccc4)CCCN2C3)c1 (configuration not stated) | . | . | . | . | -1 | . | .

Assay outcomes: PubChem BioAssay, several laboratories
